In PubChem BioAssay AID430 (Sanford-Burnham Center for Chemical Genomics, 2006):
The whole screen tested about 63,000 compounds, of which about 1,100 (1.7%) were called active. Shown is part of a subset that was picked to be rich in actives. Entries with a potency or affinity are not part of this list. Values without a mark were called inactive. Rule as the data show it: active = cytotoxicity above about 50%; inactive = the rest.

Assay: cytotoxicity in HPDE-C7 cells, cell-based, fluorescence, HTS (AID 430);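 also: cells exposed to compound for 48 hours before viability readout; 0% = vehicle and 100% = reference cytotoxic drug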
Details: HPDE-C7 pancreatic duct cells viability, at 10 µM, hits give high values

Row | Compound | cytotoxicity
1 | O=C(CSc1ccc2nnc(-c3ccccc3)n2n1)N1CCN(c2ccccc2)CC1 | -3.5%
2 | COC(=O)c1ccc(OCC(O)Cn2nnc3ccccc32)cc1 (stereo not given) | 3.4%
3 | O=C(NC1CCCC1)c1cnc2n(c1=O)CCS2 | -10.2%
4 | Cc1nc(NC(=O)c2ccccc2)sc1-c1csc(N)n1 | 39.2%
5 | O=C(CSc1nnc(-c2cccs2)o1)N1CCOCC1 | -10.3%
6 | CCOC(=O)N1CCC(NCCNC(=O)c2cccs2)CC1 | -6.4%
7 | COc1ccc(C(=O)N2CCN(S(=O)(=O)c3ccc(C)cc3C)CC2)cc1OC | 2.4%
8 | COc1ccc2nc(NC(=O)CN(c3ccc(C)cc3)S(=O)(=O)c3c(C)nn(C)c3C)sc2c1 | 10.7%
9 | CCOc1ccc(NC(=O)CSc2nnc(Cc3cccn3C)n2-c2ccc(OC)cc2)cc1 | -17.3%
10 | COC(=O)CC(=O)CSc1nc2c(cc1C#N)CCC2 | 76.1% (active)
11 | CN1CCN(CCCN2c3ccccc3Sc3ccc(Cl)cc32)CC1 | 75% (active)
12 | Cc1ccc(NC(=O)c2ccco2)cc1NC(=O)CSc1nnc(-c2cccs2)n1C | -3.6%
13 | Cc1nc(SCc2c(F)cccc2Cl)c2c(=O)n(C)c(=O)n(C)c2n1 | -26.2%
14 | Fc1ccc(-c2cc3nc(-c4ccccc4)cc(N4CCN(CCN5CCOCC5)CC4)n3n2)cc1 | 53% (active)
15 | COc1ccc(Cn2nnnc2CN2CCC(c3nc4ccccc4s3)CC2)cc1 | -9.8%
16 | COc1cc(C(=O)N2CCN(c3cc(Cl)ccc3Cl)CC2)cc(OC)c1OC | 64.3% (active)
17 | O=C(CCn1c(=O)[nH]c2ccccc2c1=O)N1CCN(c2cccc(C(F)(F)F)c2)CC1 | -11.5%
18 | CC1=C(C(N)=O)C(c2ccccn2)n2nc(-c3ccccc3Cl)nc2N1 (stereo not given) | 13.8%
19 | O=C1c2oc3ccc(Cl)cc3c(=O)c2C(c2cccc(Br)c2)N1CCO (stereo not given) | 0.8%
20 | CCc1nc2ccc(C(=O)NCc3ccco3)cc2nc1CC | 1.5%
21 | COc1ccc(-c2cc(C(F)(F)F)nc(NC3CCCC3)n2)cc1OC | 24.7%
22 | COCCNC(=O)c1c(N)n(CCCn2ccnc2)c2nc3ccccc3nc12 | 7%

Row | Compound | cytotoxicity
23 | Cc1ccc2c(c1)C(c1ccc(F)cc1)N(C(=O)C1CC1)CC(=O)N2 (stereo not given) | -2%
24 | CN(C)c1ccc2c(c1)OC(N)=C(C#N)C2c1cccc(F)c1 (stereo not given) | 62.6% (active)
25 | CCOc1ccc(S(=O)(=O)N2Cc3ccccc3CC2C(=O)NCCCn2ccnc2)cc1 (stereo not given) | 1.9%
26 | COc1ccccc1-c1cc(C(=O)NC(C)C)no1 | -2.5%
27 | Cc1cc(NC(=O)CSc2nnc(-c3ccco3)n2Cc2ccco2)no1 | -9.5%
28 | COc1ccc(C2CC(=O)c3cnc(NC(=O)c4cc(OC)cc(OC)c4)nc3C2)cc1 (stereo not given) | -16.4%
29 | Cc1cccc(NC2=NC3(CCCCC3)N=C(N)N2)c1C | -3.7%
30 | CCCCN1C(=O)C(O)(CC(=O)c2c(C)n[nH]c2C)c2cc(Br)ccc21 (stereo not given) | 7.7%
31 | COC(=O)Nc1sccc1C(=O)Nc1sccc1C(=O)OC | 3.5%
32 | CCCc1cc(C(=O)Nc2sc3c(c2C#N)CCC3)no1 | 5.7%
33 | COc1ccccc1OCc1nc2c3c(-c4ccccc4)c(-c4ccccc4)oc3ncn2n1 | 7.7%
34 | Cc1ccc(SC(C)C(=O)NCC(C)C)cc1 (stereo not given) | -2.6%
35 | CCCCCn1c(SCCN2CCOCC2)nc2c1c(=O)[nH]c(=O)n2C | 5.5%
36 | Cc1nn(-c2ccccc2)c(OC(=O)c2cccs2)c1S(=O)(=O)c1ccccc1 | -5.8%
37 | COCCn1c(N)c(C(=O)NCc2cccs2)c2nc3ccccc3nc21 | -11.2%
38 | COc1cc(NC(=O)c2ccc(COc3ccccc3Br)o2)cc(OC)c1OC | 56.6% (active)
39 | COc1ccc(CNC(=O)C2CC(c3ccc(OC)cc3)=NO2)cc1 (stereo not given) | 17.5%
40 | COc1ccc(CCNC(=O)C2CCCN(S(=O)(=O)c3cccc4nonc34)C2)cc1OC (stereo not given) | -21.9%
41 | COc1ccc(C)cc1NC(=O)C1CCCN(S(=O)(=O)c2cnc[nH]2)C1 (stereo not given) | 11.5%
42 | CC(NC(=O)NCCCn1ccnc1)(C(F)(F)F)C(F)(F)F | 9.8%
43 | c1ccc(-c2nc(N3CCCCCC3)nc(-n3ccnc3)n2)cc1 | -19.9%
44 | O=C(c1cccc2ccccc12)N1CCN(CC2CC=CCC2)CC1 (stereo not given) | -22%

Row | Compound | cytotoxicity
45 | N#CC1=C(N)Oc2cc(N)ccc2C1C1CC=CCC1 (stereo not given) | 59.8% (active)
46 | CCOC(=O)c1oc2ccc(S(=O)(=O)n3nc(-c4ccc(OC)cc4)cc3N)cc2c1C | 54.2% (active)
47 | Oc1ccc(Br)cc1-c1cc(-c2ccccc2F)[nH]n1 | 12.4%
48 | CCN(CC)C(=O)CSc1nnc(-c2cnccn2)n1-c1ccccc1 | -10.7%
49 | O=C(NCc1ccco1)c1cccc(NC(=O)c2ccccc2)c1 | 10.1%
50 | Nc1nc(-c2ccccc2)cc(C(F)(F)F)n1 | -0.7%
51 | O=C(O)c1oc2ccccc2c1-n1cccc1 | 9.5%
52 | COc1cccc(C2=CC(c3cc(OC)ccc3OC)n3nnnc3N2)c1 (stereo not given) | 70.3% (active)
53 | CC(C)(C)c1ccc(Cn2nnc3c(=O)[nH]c(C4CCN(C(=O)Cc5cccs5)CC4)nc32)cc1 | 0.2%
54 | CC(=O)NC1CC2CCCC(C1)N2S(=O)(=O)c1ccccc1 (stereo not given) | -17.7%
55 | Cc1ccc(S(=O)(=O)C(C#N)c2nc3ccccc3nc2N2CCCC2)cc1 (stereo not given) | 23.3%
56 | CN(C)C(=O)COn1c(SCC(=O)N(C)C)nc2ccccc2c1=O | -6.6%
57 | Cn1c2c(c(=O)n(C)c1=O)C(NC(=O)c1ccco1)(C(F)(F)F)C(=O)N2 (stereo not given) | -22.3%
58 | CCOC(=O)c1[nH]c2ccc(F)cc2c1NC(=O)C(C)N1CCc2cc(OC)c(OC)cc2C1 (stereo not given) | 58.6% (active)
59 | COC(=O)c1ccc(CSc2nnc(Nc3ccccc3OC)s2)o1 | 43.6%
60 | CC1Cc2cc(C(=O)O)ccc2O1 (stereo not given) | -26.7%
61 | O=C1NCCCC2c3c(cc(Br)c(O)c3Br)OC12N1CCOCC1 (stereo not given) | -5.7%
62 | COc1cccc(C2=Nn3c(nnc3-c3ccccc3O)SC2)c1 | -36.1%
63 | Cc1csc(SCc2nnc(-c3ccccc3Br)o2)n1 | -11.9%
64 | COc1ccc(C(O)c2coc3ccc(O)c(CN(C)C)c23)cc1 (stereo not given) | 8.4%
65 | COc1cccc(-c2noc(CCC(=O)Nc3cccnc3)n2)c1 | 2%
